# The whole screen tested about 69,000 compounds, of which about 8,600 (12%) showed an effect of 50% or more. What follows is part of a selection rich in strong results, with near analogues and random picks from the rest.
# Test system: Plasmodium berghei
# Assay: Screen against P. berghei liver stage (PbLuc), transformed with Luciferase, at 10uM
# Format: functional, HepG2
# Conditions: tested at 10 uM
row,Structure (SMILES),INHIBITION
1,Cc1cc(C(=O)N2CCN(CC(O)Cn3cccn3)CC2)c(C)o1 (stereo unspecified),29.6%
2,CC(=O)c1ccc(-c2cnn(CC(=O)Nc3cc(C)nn3C)c2)nc1,28.7%
3,CSc1[nH]nc(NC(=O)c2cccnc2)c1C#N,-35.5%
4,COC(=O)c1ccc(C(=O)N2CCCC(Nc3ccc(F)cc3)C2)cc1 (stereo unspecified),-6.88%
5,Cc1nccn1CC1CCCN1S(=O)(=O)Cc1cccc(C#N)c1 (stereo unspecified),45.7%
6,Cc1cc(C)nc(N2CCN(Cc3nccn3C)CC2)n1,7.52%
7,CN(C)CCOCc1cncc2c1CCN(Cc1ccccn1)C2,-8.51%
8,CCNC(=O)N(C)Cc1ccc(SC)c(OC)c1,55.1%
9,CN(Cc1noc(C2CC2)n1)C1CCN(CCc2cccs2)C1 (stereo unspecified),43.2%
10,COCCCNC(=O)Cc1nc(-c2ccncc2)n[nH]1,77.7%
11,Cn1ccc2c(C(=O)N3CC[C@@]4(O)CCCC[C@H]4C3)cccc21,1.62%
12,CC(c1nc(C2CC2)no1)N1CCN(Cc2ccccc2)CC1 (stereo unspecified),27.4%
13,CN(C)CC(=O)N1C[C@@H]2CC[C@H](Oc3ccccc3)[C@@H]2C1,-21.4%
14,CCNC(=O)C1(Cc2cc(-c3ccc(C)cc3)no2)CCCN(C)C1 (stereo unspecified),23%
15,Cn1nc2c(cc1=O)CN(Cc1coc(-c3cccc(F)c3)n1)CC2,9.54%
16,Cc1ccc2c(c1)C(NC1CC1)CC21CCNCC1 (stereo unspecified),42.1%
17,O=C(NCc1nncn1-c1ccccc1)C1CCCC1,11.9%
18,O=C(C1CC1)N1CCC2(CC1)COCCN2Cc1ccc(F)cc1,68.4%
19,CC(=O)NC[C@H]1COCc2nc3c(C)cccc3n21,46.4%
20,Cc1nc(CC(=O)N2CCCN(c3ccc(C#N)cc3)CC2)cs1,-11.8%
21,CN(C)C(=O)CN1CCC2(CCCN(Cc3cccs3)C2)C1=O (stereo unspecified),8.6%
22,CN(Cc1ccnc2ccccc12)C1CCS(=O)(=O)C1 (stereo unspecified),45.2%
23,CCn1c(CC2CCN(S(=O)(=O)c3cccs3)CC2)nn(C)c1=O,41.5%
24,CCn1c(NCc2ccccn2)nc2c(C)nn(C)c2c1=O,18.4%
25,Cn1nnc2c1C(COCc1ccccn1)CN(C(=O)c1ccsc1)C2 (stereo unspecified),1.9%
26,Cn1cnnc1-c1ccnc(NCc2ccccc2)c1,57.7%

row,Structure (SMILES),INHIBITION
1,N#CC1(C(=O)N2C[C@H](Nc3ccnc(N)n3)[C@@H](C3CC3)C2)CCOCC1,26.9%
2,O=C(CN1CCSC(c2ccccc2)C1)NCc1ccccn1 (stereo unspecified),31.9%
3,O=C(NCc1nncn1C1CCCCC1)C1COc2ccccc2O1 (stereo unspecified),35.4%
4,N#Cc1cccnc1OC1CCN(S(=O)(=O)c2c(F)cccc2F)CC1,54.6%
5,COCCOCC(=O)N1CCc2cc(Cl)cc(Cl)c2C1,1.86%
6,CN(CC(=O)NCC(F)(F)F)C(=O)c1ccc(=O)[nH]c1,-10.8%
7,CCNC(=O)C(C)NC(=O)Nc1ccccc1SC(F)(F)F (stereo unspecified),65%
8,CCc1ccc(CN2CCN(c3cccc(OC)c3)C(=O)C2)nc1,-8.99%
9,CCc1nc(CN(C)C2CCN(Cc3cnc(C)cn3)C2)no1 (stereo unspecified),67.5%
10,CCNc1nnc(SCC(=O)N2CCN(Cc3ccc(Cl)s3)CC2)s1,40.5%
11,Cc1nc(CNC(=O)CCCc2cccs2)no1,35.9%
12,Cc1nc(NC(=O)NC(CS(C)(=O)=O)c2ccccc2)sc1C (stereo unspecified),35.1%
13,O=C(O)[C@@H]1CN(C(=O)CCC(F)(F)F)C[C@H]1c1ccncc1,11.6%
14,CCOC(=O)CNC(=O)N1CCC(OC)c2ccccc2N(C)C(=O)C1 (stereo unspecified),29.8%
15,O=C(c1ccccn1)N1CCC2(COc3ncccc3S(=O)(=O)N2)C1 (stereo unspecified),67.3%
16,COc1cc(C)sc1C(=O)N1CCC(Nc2cccnc2)CC1,18.5%
17,CC1(c2cc[nH]n2)CCN(C(=O)c2ccc(Cl)cc2)CC1,-2.09%
18,CCN(CC)Cc1ccc(C(=O)N2CCCCC2Cn2cccn2)o1 (stereo unspecified),19.5%
19,CS(=O)(=O)c1ccccc1C(=O)NCC1Cc2ccccc2O1 (stereo unspecified),-9.76%
20,Cc1cccc(CN2CCC3(CCCN(C(=O)c4ccoc4)C3)C2=O)n1 (stereo unspecified),-3.52%
21,O=C(Cc1ccccn1)N1C[C@@H](Oc2cccnc2)[C@H]2OCCC[C@H]21,5.04%
22,Cc1cccc2c1NC(c1cnc(C3CCC3)s1)NC2=O (stereo unspecified),39.3%
23,Fc1cnc(N2CCCC3(CCN(Cc4ccsc4)C3)C2)nc1 (stereo unspecified),43.8%
24,Cc1ccc(CN(C)C(=O)CN2CCCCC2Cn2cncn2)cc1 (stereo unspecified),74.2%
25,COC1CCN(C(=O)c2cc(-c3ccc(Cl)cc3)on2)CC1,-55.6%
26,COc1ccccc1N1CCC(NCc2c(C)noc2C)C1 (stereo unspecified),1.94%

row,Structure (SMILES),INHIBITION
1,CC(=O)c1cnc(NCC2OCCc3ccccc32)nc1C (stereo unspecified),74.9%
2,CC(=O)N(Cc1noc(C)n1)C1CCN(Cc2ccccn2)C1 (stereo unspecified),-39.7%
3,CN(C)CC1(O)CCN(C(=O)c2ccc(-n3cccn3)cc2Cl)C1 (stereo unspecified),36.6%
4,CCc1n[nH]c(C2CN(C(=O)c3ccc(Cl)cn3)CCO2)n1 (stereo unspecified),25.4%
5,Cc1cc(Cl)ccc1C(=O)C1CCCN(Cc2cnc(N(C)C)s2)C1 (stereo unspecified),83%
6,CCn1c(CC2CCNCC2)nn(Cc2ccc(C(=O)NC)o2)c1=O,44.8%
7,Cc1noc(C2CCC3(CCN(C(=O)c4sccc4C)CC3)O2)n1 (stereo unspecified),-54.7%
8,Cc1cc(N2CCCCC2)nc(N(CCO)CCO)c1C#N,31.8%
9,CC(C)N1CCC(C(=O)N2CCc3c(nc(CC4CC4)[nH]c3=O)C2)CC1,53.8%
10,C/N=C1\c2cc3cc(OC)ccc3n2CCN1C,-6.09%
11,Cc1c(Br)cnn1CCC(=O)N(C)Cc1c(Cl)cnn1C,32.2%
12,Cn1c(C2CC2)nc2cc(NC(=O)C3CCOC3)ccc21 (stereo unspecified),-5.69%
13,CN(C)C(=O)CN1C(=O)CCC12CCN(Cc1cccn1C)CC2,33.2%
14,C1=C(c2c[nH]c3ncccc23)CCN(Cc2nnc(C3CC3)o2)C1,71.4%
15,CCCc1nnc2sc(-c3cc(C(C)C)n[nH]3)nn12,35.7%
16,CC[C@@H](c1ccccc1)n1c(CCN)n[nH]c1=O,39%
17,Cc1nnc(N2CC[C@H]3O[C@H](C(=O)NCc4ccccn4)CC[C@H]32)s1,21.8%
18,Cc1cnn(CC2CCCN2C(=O)c2cccc(F)c2F)c1 (stereo unspecified),-65.3%
19,FC(F)(F)c1cc(-c2cccs2)nc(N2CCN3CCCC3C2)n1 (stereo unspecified),25.3%
20,O=C1OCCN1C1CCN(Cc2cc3n(n2)CCCNC3)CC1,-78.3%
21,O=C(NCC1CCN(CCc2ccccc2)C1)c1cc(Cl)c[nH]1 (stereo unspecified),72.3%
22,N#CCCN(CC(=O)Nc1ccc(Br)cc1Cl)Cc1cccnc1,64.3%
23,Cc1ccc(CNC(=O)NCc2cccnc2N(C)C)s1,15.5%
24,Cc1oc(C)c(C(=O)NCc2cccnc2)c1C,-8.75%
